# According to paper PMC11006913:
# Experiments:
# Assay in all cases: PBM; 200 nM protein, PBS
# Conditions in all cases: dsDNA, one strand shown
# HOXD13 [1] = molecular target: HOXD13 (Homo sapiens, UniProt P35453 263-343, T313R)
# HOXD13 [2] = molecular target: HOXD13 (Homo sapiens, UniProt P35453 263-343)
# HOXD13 [3] = molecular target: HOXD13 (Homo sapiens, UniProt P35453 263-343, T313A)
# Sequence of HOXD13 (Homo sapiens, UniProt P35453 263-343, T313A) (P35453 263-343 T313A): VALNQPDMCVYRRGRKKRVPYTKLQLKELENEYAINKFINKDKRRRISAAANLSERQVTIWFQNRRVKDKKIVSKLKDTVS
# Sequence of HOXD13 (Homo sapiens, UniProt P35453 263-343, T313R) (P35453 263-343 T313R): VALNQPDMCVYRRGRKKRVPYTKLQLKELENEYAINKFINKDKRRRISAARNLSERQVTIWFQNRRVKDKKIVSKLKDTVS
# Sequence of HOXD13 (Homo sapiens, UniProt P35453 263-343) (P35453 263-343): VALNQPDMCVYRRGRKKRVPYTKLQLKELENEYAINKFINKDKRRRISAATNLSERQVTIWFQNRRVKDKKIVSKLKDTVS
Sequence,binding signal (HOXD13 [1]),binding signal (HOXD13 [2]),binding signal (HOXD13 [3])
GGAGCAAC,"9.51 upbm affinity estimate (log intensity, higher = more binding, comparable within an allelic series)","9.53 upbm affinity estimate (log intensity, higher = more binding, comparable within an allelic series)","9.56 upbm affinity estimate (log intensity, higher = more binding, comparable within an allelic series)"
GGGAGAAC,"9.51 upbm affinity estimate (log intensity, higher = more binding, comparable within an allelic series)","9.63 upbm affinity estimate (log intensity, higher = more binding, comparable within an allelic series)","9.68 upbm affinity estimate (log intensity, higher = more binding, comparable within an allelic series)"
CTGGCCCC,"9.44 upbm affinity estimate (log intensity, higher = more binding, comparable within an allelic series)","9.38 upbm affinity estimate (log intensity, higher = more binding, comparable within an allelic series)","9.45 upbm affinity estimate (log intensity, higher = more binding, comparable within an allelic series)"
CGCGATGC,"9.5 upbm affinity estimate (log intensity, higher = more binding, comparable within an allelic series)","9.5 upbm affinity estimate (log intensity, higher = more binding, comparable within an allelic series)","9.65 upbm affinity estimate (log intensity, higher = more binding, comparable within an allelic series)"
CGCCCGCG,"9.5 upbm affinity estimate (log intensity, higher = more binding, comparable within an allelic series)","9.42 upbm affinity estimate (log intensity, higher = more binding, comparable within an allelic series)","9.59 upbm affinity estimate (log intensity, higher = more binding, comparable within an allelic series)"
AAGGGGGG,"9 upbm affinity estimate (log intensity, higher = more binding, comparable within an allelic series)","9.33 upbm affinity estimate (log intensity, higher = more binding, comparable within an allelic series)","9.26 upbm affinity estimate (log intensity, higher = more binding, comparable within an allelic series)"
TTGTAAAA,"10.7 upbm affinity estimate (log intensity, higher = more binding, comparable within an allelic series)","11.8 upbm affinity estimate (log intensity, higher = more binding, comparable within an allelic series)","11.6 upbm affinity estimate (log intensity, higher = more binding, comparable within an allelic series)"
CCGTAAAA,"10.5 upbm affinity estimate (log intensity, higher = more binding, comparable within an allelic series)","11.8 upbm affinity estimate (log intensity, higher = more binding, comparable within an allelic series)","11.6 upbm affinity estimate (log intensity, higher = more binding, comparable within an allelic series)"
CCGCCCGG,"9.44 upbm affinity estimate (log intensity, higher = more binding, comparable within an allelic series)","9.37 upbm affinity estimate (log intensity, higher = more binding, comparable within an allelic series)","9.62 upbm affinity estimate (log intensity, higher = more binding, comparable within an allelic series)"
CTTGTTAA,"10.6 upbm affinity estimate (log intensity, higher = more binding, comparable within an allelic series)","11.8 upbm affinity estimate (log intensity, higher = more binding, comparable within an allelic series)","11.7 upbm affinity estimate (log intensity, higher = more binding, comparable within an allelic series)"
CCGCCCTC,"9.56 upbm affinity estimate (log intensity, higher = more binding, comparable within an allelic series)","9.65 upbm affinity estimate (log intensity, higher = more binding, comparable within an allelic series)","9.66 upbm affinity estimate (log intensity, higher = more binding, comparable within an allelic series)"
CCCCTCGC,"9.62 upbm affinity estimate (log intensity, higher = more binding, comparable within an allelic series)","9.63 upbm affinity estimate (log intensity, higher = more binding, comparable within an allelic series)","9.67 upbm affinity estimate (log intensity, higher = more binding, comparable within an allelic series)"
AGCCGGCC,"9.49 upbm affinity estimate (log intensity, higher = more binding, comparable within an allelic series)","9.41 upbm affinity estimate (log intensity, higher = more binding, comparable within an allelic series)","9.49 upbm affinity estimate (log intensity, higher = more binding, comparable within an allelic series)"
CAGCGGGG,"9.37 upbm affinity estimate (log intensity, higher = more binding, comparable within an allelic series)","9.58 upbm affinity estimate (log intensity, higher = more binding, comparable within an allelic series)","9.58 upbm affinity estimate (log intensity, higher = more binding, comparable within an allelic series)"
CCTCCGCC,"9.44 upbm affinity estimate (log intensity, higher = more binding, comparable within an allelic series)","9.44 upbm affinity estimate (log intensity, higher = more binding, comparable within an allelic series)","9.54 upbm affinity estimate (log intensity, higher = more binding, comparable within an allelic series)"
GGCCGGCA,"9.49 upbm affinity estimate (log intensity, higher = more binding, comparable within an allelic series)","9.56 upbm affinity estimate (log intensity, higher = more binding, comparable within an allelic series)","9.65 upbm affinity estimate (log intensity, higher = more binding, comparable within an allelic series)"
AATAAACC,"10.6 upbm affinity estimate (log intensity, higher = more binding, comparable within an allelic series)","11.8 upbm affinity estimate (log intensity, higher = more binding, comparable within an allelic series)","11.6 upbm affinity estimate (log intensity, higher = more binding, comparable within an allelic series)"
CTTGTAAA,"10.9 upbm affinity estimate (log intensity, higher = more binding, comparable within an allelic series)","12.3 upbm affinity estimate (log intensity, higher = more binding, comparable within an allelic series)","11.9 upbm affinity estimate (log intensity, higher = more binding, comparable within an allelic series)"
CTATAAAG,"10.8 upbm affinity estimate (log intensity, higher = more binding, comparable within an allelic series)","11.9 upbm affinity estimate (log intensity, higher = more binding, comparable within an allelic series)","11.6 upbm affinity estimate (log intensity, higher = more binding, comparable within an allelic series)"
CACCGGTG,"9.69 upbm affinity estimate (log intensity, higher = more binding, comparable within an allelic series)","9.58 upbm affinity estimate (log intensity, higher = more binding, comparable within an allelic series)","9.72 upbm affinity estimate (log intensity, higher = more binding, comparable within an allelic series)"
CGAAGGCG,"9.52 upbm affinity estimate (log intensity, higher = more binding, comparable within an allelic series)","9.45 upbm affinity estimate (log intensity, higher = more binding, comparable within an allelic series)","9.53 upbm affinity estimate (log intensity, higher = more binding, comparable within an allelic series)"
GCTGCGCA,"9.55 upbm affinity estimate (log intensity, higher = more binding, comparable within an allelic series)","9.53 upbm affinity estimate (log intensity, higher = more binding, comparable within an allelic series)","9.77 upbm affinity estimate (log intensity, higher = more binding, comparable within an allelic series)"
CAGTGGGG,"9.47 upbm affinity estimate (log intensity, higher = more binding, comparable within an allelic series)","9.55 upbm affinity estimate (log intensity, higher = more binding, comparable within an allelic series)","9.72 upbm affinity estimate (log intensity, higher = more binding, comparable within an allelic series)"
TCGGCCCA,"9.58 upbm affinity estimate (log intensity, higher = more binding, comparable within an allelic series)","9.62 upbm affinity estimate (log intensity, higher = more binding, comparable within an allelic series)","9.55 upbm affinity estimate (log intensity, higher = more binding, comparable within an allelic series)"

Sequence,binding signal (HOXD13 [1]),binding signal (HOXD13 [2]),binding signal (HOXD13 [3])
ACCAGGGG,"9.62 upbm affinity estimate (log intensity, higher = more binding, comparable within an allelic series)","9.61 upbm affinity estimate (log intensity, higher = more binding, comparable within an allelic series)","9.9 upbm affinity estimate (log intensity, higher = more binding, comparable within an allelic series)"
AGGAGGGG,"9.43 upbm affinity estimate (log intensity, higher = more binding, comparable within an allelic series)","9.61 upbm affinity estimate (log intensity, higher = more binding, comparable within an allelic series)","9.63 upbm affinity estimate (log intensity, higher = more binding, comparable within an allelic series)"
GAGCCCAC,"9.49 upbm affinity estimate (log intensity, higher = more binding, comparable within an allelic series)","9.6 upbm affinity estimate (log intensity, higher = more binding, comparable within an allelic series)","9.72 upbm affinity estimate (log intensity, higher = more binding, comparable within an allelic series)"
CCAGTAAA,"10.4 upbm affinity estimate (log intensity, higher = more binding, comparable within an allelic series)","11.5 upbm affinity estimate (log intensity, higher = more binding, comparable within an allelic series)","11.2 upbm affinity estimate (log intensity, higher = more binding, comparable within an allelic series)"
CGCAGCCC,"9.49 upbm affinity estimate (log intensity, higher = more binding, comparable within an allelic series)","9.55 upbm affinity estimate (log intensity, higher = more binding, comparable within an allelic series)","9.57 upbm affinity estimate (log intensity, higher = more binding, comparable within an allelic series)"
CGCCCCCA,"9.33 upbm affinity estimate (log intensity, higher = more binding, comparable within an allelic series)","9.3 upbm affinity estimate (log intensity, higher = more binding, comparable within an allelic series)","9.5 upbm affinity estimate (log intensity, higher = more binding, comparable within an allelic series)"
CGCACAGC,"9.44 upbm affinity estimate (log intensity, higher = more binding, comparable within an allelic series)","9.48 upbm affinity estimate (log intensity, higher = more binding, comparable within an allelic series)","9.53 upbm affinity estimate (log intensity, higher = more binding, comparable within an allelic series)"
GCCGGTGA,"9.57 upbm affinity estimate (log intensity, higher = more binding, comparable within an allelic series)","9.7 upbm affinity estimate (log intensity, higher = more binding, comparable within an allelic series)","9.88 upbm affinity estimate (log intensity, higher = more binding, comparable within an allelic series)"
CATCGGGC,"9.55 upbm affinity estimate (log intensity, higher = more binding, comparable within an allelic series)","9.52 upbm affinity estimate (log intensity, higher = more binding, comparable within an allelic series)","9.62 upbm affinity estimate (log intensity, higher = more binding, comparable within an allelic series)"
ACGGTCCC,"9.51 upbm affinity estimate (log intensity, higher = more binding, comparable within an allelic series)","9.34 upbm affinity estimate (log intensity, higher = more binding, comparable within an allelic series)","9.69 upbm affinity estimate (log intensity, higher = more binding, comparable within an allelic series)"
GAGGGGCC,"9.41 upbm affinity estimate (log intensity, higher = more binding, comparable within an allelic series)","9.46 upbm affinity estimate (log intensity, higher = more binding, comparable within an allelic series)","9.41 upbm affinity estimate (log intensity, higher = more binding, comparable within an allelic series)"
GCCACGGA,"9.56 upbm affinity estimate (log intensity, higher = more binding, comparable within an allelic series)","9.61 upbm affinity estimate (log intensity, higher = more binding, comparable within an allelic series)","9.69 upbm affinity estimate (log intensity, higher = more binding, comparable within an allelic series)"
CCTATTAA,"11 upbm affinity estimate (log intensity, higher = more binding, comparable within an allelic series)","12.1 upbm affinity estimate (log intensity, higher = more binding, comparable within an allelic series)","11.9 upbm affinity estimate (log intensity, higher = more binding, comparable within an allelic series)"
GGCCCGAA,"9.5 upbm affinity estimate (log intensity, higher = more binding, comparable within an allelic series)","9.42 upbm affinity estimate (log intensity, higher = more binding, comparable within an allelic series)","9.59 upbm affinity estimate (log intensity, higher = more binding, comparable within an allelic series)"
ATTTACAA,"10.7 upbm affinity estimate (log intensity, higher = more binding, comparable within an allelic series)","11.8 upbm affinity estimate (log intensity, higher = more binding, comparable within an allelic series)","11.6 upbm affinity estimate (log intensity, higher = more binding, comparable within an allelic series)"
GTTTTATA,"10.8 upbm affinity estimate (log intensity, higher = more binding, comparable within an allelic series)","11.8 upbm affinity estimate (log intensity, higher = more binding, comparable within an allelic series)","11.6 upbm affinity estimate (log intensity, higher = more binding, comparable within an allelic series)"
GCACCGGA,"9.55 upbm affinity estimate (log intensity, higher = more binding, comparable within an allelic series)","9.43 upbm affinity estimate (log intensity, higher = more binding, comparable within an allelic series)","9.61 upbm affinity estimate (log intensity, higher = more binding, comparable within an allelic series)"
CTACGTAG,"9.84 upbm affinity estimate (log intensity, higher = more binding, comparable within an allelic series)","9.97 upbm affinity estimate (log intensity, higher = more binding, comparable within an allelic series)","9.71 upbm affinity estimate (log intensity, higher = more binding, comparable within an allelic series)"
GAAGGCCC,"9.62 upbm affinity estimate (log intensity, higher = more binding, comparable within an allelic series)","9.68 upbm affinity estimate (log intensity, higher = more binding, comparable within an allelic series)","9.79 upbm affinity estimate (log intensity, higher = more binding, comparable within an allelic series)"
CCTCATAA,"10.6 upbm affinity estimate (log intensity, higher = more binding, comparable within an allelic series)","11.8 upbm affinity estimate (log intensity, higher = more binding, comparable within an allelic series)","11.6 upbm affinity estimate (log intensity, higher = more binding, comparable within an allelic series)"
CCTACCCC,"9.51 upbm affinity estimate (log intensity, higher = more binding, comparable within an allelic series)","9.51 upbm affinity estimate (log intensity, higher = more binding, comparable within an allelic series)","9.59 upbm affinity estimate (log intensity, higher = more binding, comparable within an allelic series)"
GCTCGTAA,"10.6 upbm affinity estimate (log intensity, higher = more binding, comparable within an allelic series)","11.9 upbm affinity estimate (log intensity, higher = more binding, comparable within an allelic series)","11.7 upbm affinity estimate (log intensity, higher = more binding, comparable within an allelic series)"
CCAGTCCG,"9.56 upbm affinity estimate (log intensity, higher = more binding, comparable within an allelic series)","9.53 upbm affinity estimate (log intensity, higher = more binding, comparable within an allelic series)","9.68 upbm affinity estimate (log intensity, higher = more binding, comparable within an allelic series)"
